# Rows were chosen to be rich in hits. Some 9.4% of all compounds tested hit in one or more screens of this group.
# ELG1 repair inh = inhibitors of ELG1-dependent DNA repair in HEK293T cells. AID 504467. hit rate 2.3% among 330,000. HEK293T ELG1-luciferase reporter, luminescence, 16 h; DNA damage induced by 5-fluorouridine. Potency, µM (titrated, usually from 46.1 µM), usual class: inhibitors; note: nearly all actives have a fitted effect of over 55% in size
#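 Step one: seed 2,000 cells per well. Step two: pin-transfer compound or DMSO alongside 5-fluorouridine. Step three: incubate 16 hr, 37 °C, 5% CO2. Step four: add ONE-Glo, wait 30 min, read luminescence.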
# ELG1 genotoxic = genotoxicity induction in ELG1-luciferase HEK293T cells | hit rate 1.3% among 330,000 | Potency, µM (series often up to 46 µM), usual class: activators | HEK293T ELG1-luciferase reporter, luminescence, 16 h; note: nearly all actives have a fitted effect of over 60% in size
#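 Genotoxicity was scored as increased ELG1-luciferase reporter signal, measured by ONE-Glo luminescence (30 min, room temperature). Compound or vehicle exposure of the HEK293T reporter cells lasted 16 hr at 37°C.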
# NPC1 promoter act = activators of NPC1 promoter; Huh7 NPC1 promoter luciferase reporter, 24 h; Potency, µM (titrated, usually from 9.22 µM), hits mostly activators; hit rate 2.4% among 320,000; note: nearly all actives have a fitted effect of over 60% in size
#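 Huh7 cells stably carrying NPC1 promoter–luciferase, plated in Opti-MEM with 10% FBS for 2 h, were exposed to compound in DMSO for 24 h at 37 °C; luciferase reagent was added for 10 min and luminescence read.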
# SMN2 splice enh = increases expression of the SMN2 splice variant. hit rate 2.8% among 210,000. Potency, µM (highest dose often 46.1 µM), actives largely listed as activators. AID 1458. HEK293 SMN2-luciferase splicing reporter, luminescence, 30-36 h; note: nearly all actives have a fitted effect of over 55% in size
#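 qHTS luciferase splicing reporter: luminescence rises when SMN2 exon 7 is included in transfected HEK293 cells. Compound exposure lasted 30-36 h at 37C, with 4.5 mM final sodium butyrate as control, followed by a ONE-Glo read.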
# Rab9 prom act = activates the Rab9 promoter; Huh7 Rab9 promoter-luciferase reporter, luminescence, 24 h; Potency, µM (highest dose often 9.22 µM), actives largely listed as activators; hit rate 2.8% among 320,000; AID 485297; note: nearly all actives have a fitted effect of over 60% in size
#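 Huh7 cells stably carrying Rab9 promoter–luciferase reporter, plated 1500 cells/well, compound added after 2 h and incubated 24 h at 37 °C; luciferase luminescence then read after 10 min with detection reagent.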
# FLuc counter = counter-screen for miR-21 project: firefly luciferase inhibitors or activators | purified FLuc, Km substrates, luminescence inhibition | Potency, µM (titrated, usually from 57.5 µM), hits mostly inhibitors | hit rate 6.9% among 360,000; note: nearly all actives have a fitted effect of over 55% in size
# Target sequence (P08659 whole entry, looked up): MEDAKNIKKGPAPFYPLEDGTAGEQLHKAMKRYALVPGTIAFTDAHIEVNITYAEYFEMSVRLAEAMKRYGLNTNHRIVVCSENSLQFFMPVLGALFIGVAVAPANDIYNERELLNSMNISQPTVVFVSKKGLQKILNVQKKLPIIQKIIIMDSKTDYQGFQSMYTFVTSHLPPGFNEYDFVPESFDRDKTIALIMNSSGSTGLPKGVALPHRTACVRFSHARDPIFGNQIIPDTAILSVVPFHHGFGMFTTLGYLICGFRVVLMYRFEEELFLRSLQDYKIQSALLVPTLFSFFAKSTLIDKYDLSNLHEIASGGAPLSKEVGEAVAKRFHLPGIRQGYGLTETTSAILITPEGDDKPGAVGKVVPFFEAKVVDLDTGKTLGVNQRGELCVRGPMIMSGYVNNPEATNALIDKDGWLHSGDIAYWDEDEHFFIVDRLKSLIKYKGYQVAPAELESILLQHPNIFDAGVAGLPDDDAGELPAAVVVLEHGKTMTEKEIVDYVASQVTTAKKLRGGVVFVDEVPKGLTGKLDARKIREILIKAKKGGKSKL
#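 Biochemical qHTS of compounds, final roughly 60 µM downward over six points, against 10 nM purified firefly luciferase using Km concentrations of substrates (10 uM D-luciferin, 10 uM ATP) in Tris acetate pH 7.5 buffer; luminescence output.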
# Hits are given with their value; i = inactive; ? = inconclusive; nt = no result given; [ ] = another dose, or the depositor's remark. Calls come from the whole dose curve; as a rule, active = well fitted curve in the direction sought with a large enough effect; inconclusive = small, poorly fitted or top-dose-only effect, or another doubt; inactive = no such curve, though single readings can be large; an effect the other way counts as inactive or inconclusive.
SMILES,ELG1 repair inh,ELG1 genotoxic,NPC1 promoter act,SMN2 splice enh,Rab9 prom act,FLuc counter
NCCNC[C@H](O)CO,nt,nt,nt,i[9.22 µM],nt,nt
O=C(OCC(=O)c1ccc(Br)s1)c1ccc(O)cc1,?,i,nt,nt,nt,nt
COc1ccc(/C=N/NC(=O)c2cccc([N+](=O)[O-])c2)cc1O,i,i,i,i,i,21.3µM
COc1ccc(/C(C)=N/NC(=O)c2ccc(NS(=O)(=O)c3cccs3)cc2)cc1,i,i,i,nt,i,21µM
COC(=O)CCCCCCCCC(=O)Nc1nc2ccccc2s1,i,i,i,i,i,i
COc1ccc2c(c1)OC1(O)COc3cc(OC)c(OC)cc3C1=C2 (stereo not given),nt,nt,nt,i,nt,nt
Fc1ccc(-n2nnnc2-c2cnc(-c3cccs3)nc2C(F)(F)F)cc1,21µM,i,i,nt,i,i
CCc1c(C)sc2c1CCN(Cc1ccccc1F)C2c1ccccc1 (stereo not given),nt,nt,nt,nt,nt,i
COc1cc(NC(=O)COC(=O)c2ccc3ccccc3n2)cc(OC)c1,i,i,i,nt,i,i
O=C(Cn1c(COc2ccccc2)nc2ccccc21)Nc1cccc(Cl)c1,?,i,i,nt,i,i
O=C(Cc1ccc(F)cc1)Nc1cccc(-c2ccc3nncn3n2)c1,i,i,i,i,i,i
Cc1cccc(NC(=O)C2CCCN(S(=O)(=O)c3cnc[nH]3)C2)c1C (stereo not given),nt,nt,nt,i,nt,i
COC(=O)c1sccc1NC(=O)Nc1cccc(OC)c1,i,i,i,nt,i,8.5µM
COc1ccccc1OCCCn1c(=O)sc2ccccc21,?,i,i,i,i,15.1µM
N#C/C(=C/c1cccc(O)c1)C(=O)NCc1ccc(Cl)cc1,?,i,i,nt,i,i
Cc1ccccc1-c1noc(N)c1C#N,i,i,i,i,i,i
Cc1cc(Cl)ccc1OCCCC(=O)OCC(N)=O,i,i,i,i,i,26.9µM
Cc1cc(C)c(S(=O)(=O)N2CCC(n3c(C(F)(F)F)nc4cccnc43)CC2)c(C)c1,nt,nt,nt,nt,nt,i
CCOc1ccc(NC(=O)c2c(NC(=O)Cc3ccccc3)sc3c2CCCC3)cc1,nt,nt,nt,i,nt,i
COc1cc(Cl)ccc1OCc1cc(C(=O)NC(C)Cc2cnccn2)no1 (stereo not given),?,?,2.5µM,nt,1.1µM,6.7µM
O=C1CC[C@H](NC(=O)c2ccccc2)C(=O)N1,nt,nt,nt,i[9.22 µM],nt,nt
N#CCCCS(=O)(=O)c1nc2ccccc2s1,nt,nt,nt,i,nt,nt
Cc1nc(N)sc1N=Nc1ccc(F)cc1,?,12µM,?,i,?,12µM
O=C(N=Nc1c(O)[nH]c2ccccc12)c1cc(-c2cccs2)[nH]n1,?,i,?,nt,i,12µM
COc1ccc(-c2cc(C(=O)N3CCCC(C(F)(F)F)C3)c3ccccc3n2)cc1OC (stereo not given),?,i,i,nt,i,?
SMILES,ELG1 repair inh,ELG1 genotoxic,NPC1 promoter act,SMN2 splice enh,Rab9 prom act,FLuc counter
CC(NC(=O)c1ccc2c(c1)N(Cc1ccc(Cl)cc1)C(=O)c1ccccc1S2=O)c1ccccc1 (stereo not given),nt,nt,nt,i,nt,i
COc1c(/C=N/NC(=O)c2ccccc2O)c(CCN(C)C(C)=O)cc2c1OCO2,i,i,i,i,i,19µM
COC(=O)c1ccc(C(=O)OC)c(NC(=O)N2CC3CCCN3c3ccccc32)c1 (stereo not given),nt,nt,nt,nt,nt,i
Cc1nc(/C=C/c2ccccc2)[nH]c(=O)c1-c1ccccc1,?,?,?,2.8µM,0.63µM,1.9µM
CC(Cc1cccs1)NC(=O)Nc1ccc(Cl)c(Cl)c1 (stereo not given),?,i,?,i,?,21µM
CCOC(=O)c1cnc2c(-c3ccc(Cl)cc3)cnn2c1C,?,2.59µM,1.78µM,11.2µM,0.891µM,0.601µM
O=C1C[C@H]2[C@H](CO)[C@@H](OC(=O)c3ccc(-c4ccccc4)cc3)C[C@H]2O1,?,i,?,nt,?,5.36µM
N#CC1=C(SCC(=O)c2ccc(Br)cc2)NC2=C(C(=O)CCC2)C1c1ccco1 (stereo not given),13µM,i,i,i,i,i
CCOC(=O)c1sc(NC(=O)c2ccccc2OC)nc1C,?,1.84µM,i,2.51µM,i,0.426µM
O=C(Nc1ccccc1)c1ccc(F)c(S(=O)(=O)N2CCOCC2)c1,15µM,i,i,i,i,i
COc1ccc(Cn2cccc(NC(=O)Nc3cccc(C#N)c3)c2=O)cc1,?,i,i,i,i,i
COc1ccc(-c2noc(CC(=O)Nc3ccc(F)cc3F)n2)cc1,nt,nt,nt,nt,nt,i
CC(=O)Nc1ccc(-c2cc(-c3ccccc3)nc(-c3ccccc3)n2)cc1,?,i,i,i[1.84 µM],i,i
CCOC(=O)Nc1sc2c(c1C#N)CCCC2,?,15µM,?,i,4µM,15µM
O=C(COc1ccc(Cl)cc1)Nc1ncc([N+](=O)[O-])s1,?,?,0.56µM,?,?,4.3µM
S=C(N/N=C/c1ccco1)NC1CC2CCC1C2 (stereo not given),?,?,?,nt,?,19µM
O=C(Cc1ccc(S(=O)(=O)N2CCOCC2)s1)Nc1cc(C(F)(F)F)cc(C(F)(F)F)c1,21µM,i,i,nt,i,i
CCCCCOC(=O)Nc1nnc(CCC)s1,?,i,i,i,i,i
CCCC(=O)Nc1ccc(NC(=O)c2ccccc2Cl)nc1,?,?,i,?,i,?
Cc1nn(C)c(Cl)c1/C=N/OC(=O)c1ccccc1,i,i,i,i,i,12µM
Cc1csc2ncc(C(=O)Nc3ccccc3F)c(=O)n12,?,12µM,?,13µM,?,?
CC(C)(C)C1CCC(C(=O)Nc2ccc(N3CCOCC3)cc2N2CCOCC2)CC1 (stereo not given),15µM,i,i,nt,i,i
Cc1cc(C)cc(NC(=O)CSc2nc3c([nH]c4ccccc43)c(=O)n2-c2ccc(F)cc2)c1,nt,nt,nt,nt,nt,i
Nc1cccc(-c2cn3ccsc3n2)c1,nt,nt,nt,nt,nt,21µM
N=C1Sc2ccccc2C2=NCCCN12,nt,nt,nt,i,nt,nt
COc1ccc(OCCCC(=O)Nc2cccc(C(C)=O)c2)cc1,18µM,i,i,nt,i,i
CCOC(=O)c1cc(NC(=O)Cc2ccc(S(=O)(=O)N3CCOCC3)s2)cc(C(=O)OCC)c1,6.5µM,i,i,nt,i,i
Cc1cc(C)cc(OC(=O)CCN2C(=O)c3ccccc3C2=O)c1,i,i,i,i,i,i
CCc1cc(=O)oc2cc(OC(=O)c3ccco3)ccc12,i,i,i,nt,i,i
Clc1ccc(Nc2ccc(-n3ccnc3)nn2)cc1Cl,i,i,i,i,i,27µM

# High-throughput results from PubChem BioAssay.
